# Test results published in PubChem BioAssay.
# System: not listed separately
# Experiment: probe aEGFR binding to arrayed compounds – biochemical, biotinylated probe, 635/667 nm fluorescence, primary screen (AID 1097);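 also: probe is a biotinylated anti-EGFR antibody binding compounds printed on slides; score combines fluorescence near 667 nm and signal to noise of each spot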
# Details: small-molecule microarray, higher = more signal
row,Structure (SMILES),composite z-score
1,CC(C)C(=C=CC[C@@H](O)c1cccc(OCCO)c1)C[C@@H](O)COCc1ccccc1,-0.203
2,COC(=O)[C@@]1(Cc2ccccc2)[C@H]2c3cc(C(=O)N4CCCC4)n(CCSCCO)c3C[C@H]2CN1C(=O)c1ccccc1,0.0971
3,CCOC(=O)C1=C[C@@H](C(C)(C)C)N(S(=O)(=O)c2ccc(C)cc2)[C@H]1c1cccc(Cl)c1,0.301
4,C=C[C@H](C)[C@H](OC(=O)Nc1ccc(OC)cc1)c1ccc(OCCO)cc1,-0.216
5,C[C@]1(C(=O)O)c2ccccc2C(=O)N(Cc2ccc(OC(F)(F)F)cc2)[C@H]1c1ccc(CO)cc1,-0.179

# System: Plasmodium falciparum Sir2 (PF13_0152, Sir2A)
# Experiment: Plasmodium falciparum Sir2A binding compounds – biochemical, small-molecule microarray, 635 nm fluorescence, primary screen (AID 1098);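 also: score merges spot fluorescence intensity with its signal-to-noise ratio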
# Details: fluorescence 635 nm, higher = more signal
row,Structure (SMILES),composite z-score
1,COc1cc(NN2C(C(O)c3ccc(I)cc3)C=CC3C(=O)N(c4ccccc4)C(=O)C32)cc(OC)c1OC (configuration not stated),0.913
2,CN(C)CCCC[C@@H]1NC(=O)[C@@H]2C[C@H](C(=O)O)[C@H](c3cccc(OCCO)c3)N2C1=O,1.25
3,CN1C(=O)C2C=CC(C(O)c3cc(C(F)(F)F)cc(C(F)(F)F)c3)N(Nc3ccccc3)C2C1=O (configuration not stated),0.395
4,C=C(/C(=C/C[C@H](OC(=O)c1ccncc1)c1ccccc1OCCO)c1cnc2ccccc2c1)C(C)C,1.06
5,COC(=O)[C@@]1(Cc2ccccc2CN=[N+]=[N-])N=C(c2ccc(OCCCO)cc2)O[C@H]1c1ccccc1,1.13
6,C=CCC(OC(C)=O)[C@@H]1[C@@H](N(Cc2cccc3ccccc23)C(=O)c2ccc(-c3ccccc3)cc2)c2cc(OCCCO)ccc2N1C(=O)c1ccc(-c2ccccc2)cc1 (some centres not stated),0.122
7,COC(=O)[C@@]1(Cc2ccc(F)cc2)[C@H]2c3cc(C(=O)N(C)C)n(Cc4c(CO)[nH]cc(C)c4=O)c3C[C@H]2CN1C(=O)c1ccccc1,-0.0424
